Drawing on PubChem BioAssay (EPA / NIEHS), this text covers outcome and AC50 for six molecules.

What is called AC50 is the midpoint of the concentration-response curve, whichever way the signal moves.

Read-out in experiment [1]: Interleukin-8 (IL8), CXCL8 (gene 3576)
Kind of experiment: BSK_3C_IL8: BioMAP Diversity Plus: 3C Assay for Interleukin-8 (IL8) Biomarker Activity (AID 2283020). The note with it: primary human endothelial cells (HUVEC); actives raise or lower the signal. In short, it runs like this:
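ELISA read-out of IL-8 from human umbilical vein endothelium, measured 24 h after chemical dosing. Activity is expressed relative to DMSO negative control, with both increases and decreases fitted.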

Read-out in experiment [2]: Monokine induced gamma interferon (MIG), CXCL9 (gene 4283)
Kind of experiment: BSK_3C_MIG: BioMAP Diversity Plus: 3C Assay for Monokine induced gamma interferon (MIG) Biomarker Activity (AID 2283021).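 As to AC50: MIG protein level measured by immunoassay in the treated endothelial cultures.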 The note with it: primary human endothelial cells (HUVEC); actives raise or lower the signal. The method, boiled down: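 Read-out is ELISA detection of MIG on human umbilical vein endothelial cells, taken 24 h after dosing. Gain or loss of signal was scored relative to DMSO controls using bidirectional curve fitting.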

The target in experiment [3] is human Vitamin D Receptor (VDR), VDR (gene 7421) (UniProt P11473). Kind of experiment: ATG_VDR_TRANS: Attagene TRANS-FACTORIAL HepG2 Assay for human Vitamin D Receptor (VDR) (AID 2283022; active = hit-call score of the fitted dose curve at least 0.9, where 1 is the maximum). The method, boiled down:
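HepG2 cells were transiently transfected with GAL4-UAS reporter units and a chimeric VDR-Gal4 construct, then dosed for 24 hours. Reporter mRNA was quantified by RT-PCR, fluorescent labeling, HpaI digestion and capillary electrophoresis; gain of signal analysed vs DMSO.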

Experiment [4] can be described thus: BSK_3C_SRB: Viability Assessment in the BioMAP Diversity Plus: 3C Assay (AID 2283023).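 Also: fitted both ways against DMSO so a hit may be signal rise or drop.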 The note with it: primary human endothelial cells (HUVEC). In short, it runs like this: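 Human umbilical vein endothelial cells in the 3C system, treated 24 h. Total protein measured by 0.1% sulforhodamine B staining after 10% TCA fixation, read at 560 nm; bidirectional fit versus DMSO.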

Read-out in experiment [5]: Matrix Metallopeptidase 1 (MMP1), MMP1 (gene 4312)
Kind of experiment: BSK_BE3C_MMP1: BioMAP Diversity Plus: BE3C Assay for Matrix Metallopeptidase 1 (MMP1) Biomarker Activity (AID 2283024). The note with it: primary human bronchial epithelial cells; actives raise or lower the signal. The method, boiled down:
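Human bronchial epithelial cells (BE3C system) exposed to compound for 24 h; MMP1 then quantified by ELISA. Activity was fitted in both directions relative to DMSO.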

Read-out in experiment [6]: Pselectin, SELP (gene 6403)
Kind of experiment: BSK_4H_Pselectin: BioMAP Diversity Plus: 4H Assay for Pselectin Biomarker Activity (AID 2283026). The note with it: primary human endothelial cells (HUVEC); actives raise or lower the signal. The method, boiled down:
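ELISA read-out of P-selectin on human umbilical vein endothelium after 24 h of dosing. Values derive from bidirectional fitting relative to DMSO. Parallel SRB protein staining flagged overt cytotoxicity.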

Experiment [7] in a line: BSK_4H_SRB: Viability Assessment in the BioMAP Diversity Plus: 4H Assay (AID 2283027).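 Also: cells exposed to compound for 24 h before staining.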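 As to AC50: curves fitted both ways versus DMSO so AC50 may be loss or gain.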 As to conditions: primary human endothelial cells (HUVEC). The method, boiled down:
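Human umbilical vein endothelial cells, 24 h after chemical dosing; total protein measured by 0.1% sulforhodamine B staining after 10% TCA fixation, read at 560 nm. Bidirectional fitting against DMSO.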

Experiment [8] can be described thus: BSK_BE3C_SRB: Viability Assessment in the BioMAP Diversity Plus: BE3C Assay (AID 2283028).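 As to AC50: fitted both ways so AC50 may mark signal gain or loss versus DMSO.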 As to conditions: primary human bronchial epithelial cells. In short, it runs like this: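 Human bronchial epithelial primary cells in confluent culture, 24 h after chemical dosing; total protein by 0.1% SRB staining after 10% TCA fixation, read at 560 nm. Bidirectional fitting versus DMSO baseline.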

Read-out in experiment [9]: Thrombomodulin, THBD (gene 7056)
Kind of experiment: BSK_3C_Thrombomodulin: BioMAP Diversity Plus: 3C Assay for Thrombomodulin Biomarker Activity (AID 2283029). The note with it: primary human endothelial cells (HUVEC); actives raise or lower the signal. In short, it runs like this: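 Read-out is ELISA of thrombomodulin on human umbilical vein endothelium 24 h after chemical dosing. Gain or loss of signal is scored relative to DMSO. Overt cytotoxicity is checked in parallel cultures by sulforhodamine B staining.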

Read-out in experiment [10]: Urokinase-type plasminogen activator receptor (uPAR), PLAUR (gene 5329)
Kind of experiment: BSK_4H_uPAR: BioMAP Diversity Plus: 4H Assay for Urokinase-type plasminogen activator receptor (uPAR) Biomarker Activity (AID 2283030). The note with it: primary human endothelial cells (HUVEC); actives raise or lower the signal. In short, it runs like this: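 Human umbilical vein endothelial cells in the 4H system, 24 h after chemical dosing. Cell-surface uPAR measured by ELISA, fitted in both directions versus DMSO; cytotoxicity checked by SRB total protein in parallel cultures.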

Read-out in experiment [11]: Vascular endothelial growth factor receptor 2 (Homo sapiens) (UniProt P35968)
Kind of experiment: BSK_4H_VEGFRII: BioMAP Diversity Plus: 4H Assay for Vascular endothelial growth factor receptor 2 (VEGFR2) Biomarker Activity (AID 2283031).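 As to AC50: cell-surface VEGFR2 protein level quantified by ELISA.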 The note with it: primary human endothelial cells (HUVEC); actives raise or lower the signal. In short, it runs like this:
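Primary human umbilical vein endothelial cells (4H system), 24 h exposure; cell-surface VEGFR2 measured by ELISA. Bidirectional fitting versus DMSO; cytotoxicity checked in parallel by SRB total-protein staining.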

Read-out in experiment [12]: Human Leukocyte Antigen - DR isotype (HLADR), HLA-DRA (gene 3122)
Kind of experiment: BSK_BE3C_HLADR: BioMAP Diversity Plus: BE3C Assay for Human Leukocyte Antigen - DR isotype (HLADR) Biomarker Activity (AID 2283032). As to conditions: primary human bronchial epithelial cells; actives raise or lower the signal. In short, it runs like this:
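ELISA read-out of HLA-DR on human lung bronchial epithelial primary cells, measured 24 h post-dosing. Both increases and decreases were scored relative to DMSO vehicle.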

Read-out in experiment [13]: Vascular cell adhesion molecule 1 (VCAM1), VCAM1 (gene 7412)
Kind of experiment: BSK_4H_VCAM1: BioMAP Diversity Plus: 4H Assay for Vascular cell adhesion molecule 1 (VCAM1) Biomarker Activity (AID 2283033).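 As to outcome: cell-surface VCAM-1 protein measured by ELISA.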 As to conditions: primary human endothelial cells (HUVEC); actives raise or lower the signal. In short, it runs like this: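 ELISA read-out of VCAM-1 on human umbilical vein endothelium 24 hours after chemical dosing; gain or loss of signal was fitted relative to DMSO, with sulforhodamine B staining of parallel cultures flagging overt cytotoxicity.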

Read-out in experiment [14]: Interferon-gamma inducible Protein 10 (IP10), CXCL10 (gene 3627)
Kind of experiment: BSK_BE3C_IP10: BioMAP Diversity Plus: BE3C Assay for Interferon-gamma inducible Protein 10 (IP10) Biomarker Activity (AID 2283034). The note with it: primary human bronchial epithelial cells; actives raise or lower the signal. The method, boiled down:
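Chemical is dosed onto human lung bronchial epithelial primary cells, cultures are incubated 24 h, and IP-10 is then quantified by ELISA. Gain or loss of signal is fitted in both directions relative to DMSO.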

Read-out in experiment [15]: Monokine induced gamma interferon (MIG), CXCL9 (gene 4283)
Kind of experiment: BSK_BE3C_MIG: BioMAP Diversity Plus: BE3C Assay for Monokine induced gamma interferon (MIG) Biomarker Activity (AID 2283035). As to conditions: primary human bronchial epithelial cells; actives raise or lower the signal. The method, boiled down:
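Primary human bronchial epithelial cells treated for 24 h; MIG levels measured by ELISA, fitted bidirectionally versus DMSO. Parallel SRB total-protein staining assessed cytotoxicity.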

Read-out in experiment [16]: Plasminogen activator inhibitor-1 (PAI1), SERPINE1 (gene 5054)
Kind of experiment: BSK_BE3C_PAI1: BioMAP Diversity Plus: BE3C Assay for Plasminogen activator inhibitor-1 (PAI1) Biomarker Activity (AID 2283037). As to conditions: primary human bronchial epithelial cells; actives raise or lower the signal. In short, it runs like this:
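Primary human lung bronchial epithelial cells; chemical dosing; 24 h; PAI-1 measured by ELISA; bidirectional fit referenced to DMSO as negative control.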

Read-out in experiment [17]: urokinase plasminogen activator (uPA), PLAU (gene 5328)
Kind of experiment: BSK_BE3C_uPA: BioMAP Diversity Plus: BE3C Assay for urokinase plasminogen activator (uPA) Biomarker Activity (AID 2283038).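 Also: uPA protein level quantified by ELISA in cell cultures; uPA read one day after compound addition.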 The note with it: primary human bronchial epithelial cells; actives raise or lower the signal. In short, it runs like this: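 Primary human bronchial epithelial cells, uPA measured by ELISA 24 h after dosing. Bidirectional change relative to DMSO; cytotoxicity checked in parallel cultures by sulforhodamine B total-protein staining.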

Experiment [18] can be described thus: BSK_3C_Vis: BioMAP Diversity Plus: 3C Assay for Morphology Visualization (AID 2283025).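 Also: fitted both ways so gain or loss versus DMSO counts.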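 As to AC50: light microscopy image of cell morphology used as background control.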 The note with it: primary human endothelial cells (HUVEC). The method, boiled down: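 Chemicals were added to primary human umbilical vein endothelium, cells were incubated 24 h, and morphology was then visualized by light microscopy. Gain or loss of signal was fitted bidirectionally relative to DMSO.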

Read-out in experiment [19]: Transforming growth factor beta 1 (TGFb1), TGFB1 (gene 7040)
Kind of experiment: BSK_BE3C_TGFb1: BioMAP Diversity Plus: BE3C Assay for Transforming growth factor beta 1 (TGFb1) Biomarker Activity (AID 2283036;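 as to outcome: TGF-b1 protein level measured by ELISA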). The note with it: primary human bronchial epithelial cells; actives raise or lower the signal. The method, boiled down:
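Primary human lung bronchial epithelial cells; compound exposure 24 h; TGF-b1 by ELISA; bidirectional fit, DMSO baseline. Parallel SRB total-protein staining for cytotoxicity.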

Read-out in experiment [20]: Urokinase-type plasminogen activator receptor (uPAR), PLAUR (gene 5329)
Kind of experiment: BSK_BE3C_uPAR: BioMAP Diversity Plus: BE3C Assay for Urokinase-type plasminogen activator receptor (uPAR) Biomarker Activity (AID 2283039).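 As to outcome: cells exposed to compound for one day before measurement.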 As to conditions: primary human bronchial epithelial cells; actives raise or lower the signal. In short, it runs like this:
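Human bronchial epithelial primary cells; chemical exposure 24 h; uPAR by ELISA; bidirectional fit vs DMSO control.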

Values joined by “and” are separate entries in the source; they are usually repeats but may differ in a detail not shown here. Equal values may be shown once. Records with an inconclusive call do not appear. Where a structure was tested more than once in an assay, its records may differ in their call. Active and inactive are the calls of the source. The calls were made as follows, unless noted: active = hit-call score of the fitted dose curve at least 0.9, where 1 is the maximum; inactive = score below 0.9.

Sequence of human Vitamin D Receptor (VDR), VDR (gene 7421) (P11473 whole entry, looked up, the tested form may be a part): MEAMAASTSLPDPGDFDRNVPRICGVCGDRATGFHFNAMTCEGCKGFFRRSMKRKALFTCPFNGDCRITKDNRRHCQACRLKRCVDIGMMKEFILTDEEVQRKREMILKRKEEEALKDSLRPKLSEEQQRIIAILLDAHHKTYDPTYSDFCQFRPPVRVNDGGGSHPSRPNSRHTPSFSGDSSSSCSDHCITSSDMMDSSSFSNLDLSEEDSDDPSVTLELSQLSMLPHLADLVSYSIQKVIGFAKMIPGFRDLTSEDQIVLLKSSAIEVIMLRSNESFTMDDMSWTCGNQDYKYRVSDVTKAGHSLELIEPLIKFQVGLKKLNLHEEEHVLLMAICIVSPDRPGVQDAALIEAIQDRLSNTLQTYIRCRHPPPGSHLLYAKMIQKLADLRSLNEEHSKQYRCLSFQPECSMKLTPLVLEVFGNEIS

Take `OCC(F)(F)C(F)(F)C(F)(F)C(F)F`: the outcome in experiment [1], in experiment [2], in [3], in [4], in [5] and in experiment [6] was inactive. For the same molecule, the outcome in experiment [7], in [8], in experiment [9], in experiment [10], in experiment [11] and in [12] was inactive. Also, the outcome in experiment [13], in [14], in [15], in [16] and in [17] was inactive.

Consider `C=CC(=O)OCC(F)(F)C(F)(F)C(F)(F)C(F)(F)COC(=O)C=C`, for which the half-maximal activity concentration (AC50) in experiment [1] was 23.6 µM (active) and 44.4 µM (active); in [2] it was 23.5 µM (active) and 26.4 µM (active); in experiment [4] it was 34.8 µM (active) and 24.8 µM (active); in [5] it was 20.4 µM (active) and 20.5 µM (active); in experiment [6] it was 20.6 µM (active) and 28.9 µM (active); in [7] it was 47.1 µM (active) and 44.8 µM (active). Besides, the AC50 in experiment [10] is 57.8 µM (active) and 55.1 µM (active); in experiment [11], 9.64 µM (active); in experiment [12], 40.4 µM (active) and 42.4 µM (active); in experiment [13], 25.5 µM (active) and 24 µM (active); in [15], 44.1 µM (active) and 46.5 µM (active). The molecule was classed as inactive in experiment [3], in [8], in experiment [9], in [11] and in experiment [16].

Turning to `C=C(C)C(=O)OCC(F)(F)C(F)(F)C(F)(F)C(F)(F)C(F)(F)C(F)(F)C(F)(F)F`, the result in [1], in experiment [2], in experiment [3], in experiment [4], in experiment [5] and in experiment [6] was inactive. Further, the result in experiment [7], in experiment [8], in [9], in experiment [10], in experiment [11] and in experiment [12] was inactive. Also, the outcome in [13], in experiment [14], in experiment [15] and in [16] was inactive. For the same molecule, the concentration at half-maximal activity (AC50) in [5] is 3.2 µM (active).

For the molecule `CCCCNc1ccccc1`, the outcome in experiment [1], in [2], in experiment [3], in experiment [4], in experiment [5] and in [18] was inactive. The result in experiment [6], in experiment [7], in [8], in experiment [10], in experiment [11] and in [12] was inactive. Besides, the result in experiment [13], in experiment [15], in experiment [19], in experiment [16] and in experiment [17] was inactive.

For `FC(F)(F)C(F)(F)CNCC(F)(F)C(F)(F)F`, the AC50 in experiment [1] was 30 µM (active). The outcome in experiment [1], in [2], in experiment [3], in experiment [4], in experiment [5] and in [6] was inactive. Besides, the result in [7], in experiment [8], in experiment [9], in experiment [10], in experiment [11] and in experiment [12] was inactive. Also, the result in experiment [13], in [14], in experiment [15], in experiment [16] and in experiment [20] was inactive.

`CCCCCCCCCCCCCCCC[N+](C)(C)Cc1ccccc1`: the AC50 is 7.59 µM (active) in [1]; 4.12 µM (active) in experiment [2]; 9.34 µM (active) in [5]; 2.96 µM (active) in experiment [18]; 4.62 µM (active) in [6]; 5.09 µM (active) in experiment [7]. Also, the concentration at half-maximal activity (AC50) in experiment [8] is 5.04 µM (active); in experiment [9], 5.17 µM (active); in experiment [10] it was 5.78 µM (active); in experiment [11], 38.8 µM (active); in experiment [12], 2.19 µM (active); in [13], 1.78 µM (active). Further, the AC50 in experiment [15] was 10 µM (active); in [19], 20 µM (active); in experiment [16] it was 20 µM (active); in experiment [20], 9.42 µM (active). In addition, the molecule was called inactive in [3] and in [4].
